Experimental data from the supplement of paper PMC8975748.
Structures can show the parent of a compound that is named as a salt. ± gives the standard deviation of the averaged measurements.

Experiments:
[1] = tested on: Saccharomyces cerevisiae BY4741 SeMeCo community; assay: mean cell size (pixel area) (pixels); higher = larger cells; conditions: 10 µM; 24 h; SM minimal medium
How it was run: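 A four-plasmid fluorescent Saccharomyces cerevisiae BY4741 community was tested; each plasmid complements one auxotrophy and carries a fluorescent marker. An overnight preculture at OD600 = 1.0 was diluted to OD600 = 0.3, and 70 µl was added to 384-well plates acoustically predosed with drug (final 10 µM) in SM medium for 24 h. Cells were fixed with paraformaldehyde and imaged by automated confocal microscopy, with analysis in Harmony. Mean cell pixel area per well is averaged over 3 replicates. Same SeMeCo high-content imaging drug screen: Selleck FDA-approved drugs at 10 µM, 24 h in SM medium, 384-well plates, 3 replicates.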

[2] = tested on: Saccharomyces cerevisiae BY4741 SeMeCo community; assay: z-score of prototroph abundance vs DMSO median; higher = larger share of this subpopulation than in DMSO controls; conditions: 10 µM; 24 h; SM minimal medium; subpopulation (auxotrophy): Prototroph
How it was run: (§1)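 A Saccharomyces cerevisiae BY4741 community carried four plasmids, each restoring one auxotrophy and encoding a distinct fluorescent protein. It was pre-grown overnight to OD600 1.0, diluted to 0.3, and 70 µl was added to 384-well plates acoustically predosed with library drugs (10 µM final), then grown 24 h in minimal SM medium. Cells were paraformaldehyde-fixed and imaged by automated confocal microscopy, with single-auxotroph fluorescent strains setting thresholds and autofluorescence correction. Each subpopulation's abundance was scored as a z-score against the vehicle-well median.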

[3] = tested on: Saccharomyces cerevisiae BY4741 SeMeCo community; assay: z-score of subpopulation abundance vs DMSO median, subpopulation auxotrophic for M; higher = larger share of this subpopulation than in DMSO controls; conditions: 10 µM; 24 h; SM minimal medium; subpopulation (auxotrophy): M
How it was run: as §1

[4] = tested on: Saccharomyces cerevisiae BY4741 SeMeCo community; assay: z-score of subpopulation abundance vs DMSO median, subpopulation auxotrophic for L; higher = larger share of this subpopulation than in DMSO controls; conditions: 10 µM; 24 h; SM minimal medium; subpopulation (auxotrophy): L
How it was run: as §1

[5] = tested on: Saccharomyces cerevisiae BY4741 SeMeCo community; assay: z-score of subpopulation abundance vs DMSO median, subpopulation auxotrophic for U; higher = larger share of this subpopulation than in DMSO controls; conditions: 10 µM; 24 h; SM minimal medium; subpopulation (auxotrophy): U
How it was run: as §1

[6] = tested on: Saccharomyces cerevisiae BY4741 SeMeCo community; assay: z-score of subpopulation abundance vs DMSO median, subpopulation auxotrophic for LU; higher = larger share of this subpopulation than in DMSO controls; conditions: 10 µM; 24 h; SM minimal medium; subpopulation (auxotrophy): LU
How it was run: as §1

[7] = tested on: Saccharomyces cerevisiae BY4741 SeMeCo community; assay: z-score of subpopulation abundance vs DMSO median, subpopulation auxotrophic for LM; higher = larger share of this subpopulation than in DMSO controls; conditions: 10 µM; 24 h; SM minimal medium; subpopulation (auxotrophy): LM
How it was run: as §1

[8] = tested on: Saccharomyces cerevisiae BY4741 SeMeCo community; assay: z-score of subpopulation abundance vs DMSO median, subpopulation auxotrophic for HM; higher = larger share of this subpopulation than in DMSO controls; conditions: 10 µM; 24 h; SM minimal medium; subpopulation (auxotrophy): HM
How it was run: as §1

[9] = tested on: Saccharomyces cerevisiae BY4741 SeMeCo community; assay: z-score of subpopulation abundance vs DMSO median, subpopulation auxotrophic for HU; higher = larger share of this subpopulation than in DMSO controls; conditions: 10 µM; 24 h; SM minimal medium; subpopulation (auxotrophy): HU
How it was run: as §1

[10] = tested on: Saccharomyces cerevisiae BY4741 SeMeCo community; assay: z-score of subpopulation abundance vs DMSO median, subpopulation auxotrophic for UM; higher = larger share of this subpopulation than in DMSO controls; conditions: 10 µM; 24 h; SM minimal medium; subpopulation (auxotrophy): UM
How it was run: as §1

[11] = tested on: Saccharomyces cerevisiae BY4741 SeMeCo community; assay: z-score of subpopulation abundance vs DMSO median, subpopulation auxotrophic for HL; higher = larger share of this subpopulation than in DMSO controls; conditions: 10 µM; 24 h; SM minimal medium; subpopulation (auxotrophy): HL
How it was run: as §1

[12] = tested on: Saccharomyces cerevisiae BY4741 SeMeCo community; assay: z-score of subpopulation abundance vs DMSO median, subpopulation auxotrophic for HLU; higher = larger share of this subpopulation than in DMSO controls; conditions: 10 µM; 24 h; SM minimal medium; subpopulation (auxotrophy): HLU
How it was run: as §1

[13] = tested on: Saccharomyces cerevisiae BY4741 SeMeCo community; assay: z-score of subpopulation abundance vs DMSO median, subpopulation auxotrophic for HLM; higher = larger share of this subpopulation than in DMSO controls; conditions: 10 µM; 24 h; SM minimal medium; subpopulation (auxotrophy): HLM
How it was run: as §1

[14] = tested on: Saccharomyces cerevisiae BY4741 SeMeCo community; assay: z-score of subpopulation abundance vs DMSO median, subpopulation auxotrophic for HLUM; higher = larger share of this subpopulation than in DMSO controls; conditions: 10 µM; 24 h; SM minimal medium; subpopulation (auxotrophy): HLUM
How it was run: as §1

[15] = tested on: Saccharomyces cerevisiae BY4741 SeMeCo community; assay: z-score of subpopulation abundance vs DMSO median, subpopulation auxotrophic for H; higher = larger share of this subpopulation than in DMSO controls; conditions: 10 µM; 24 h; SM minimal medium; subpopulation (auxotrophy): H
How it was run: as §1

[16] = tested on: Saccharomyces cerevisiae BY4741 SeMeCo community; assay: z-score of subpopulation abundance vs DMSO median, subpopulation auxotrophic for HUM; higher = larger share of this subpopulation than in DMSO controls; conditions: 10 µM; 24 h; SM minimal medium; subpopulation (auxotrophy): HUM
How it was run: as §1

[17] = tested on: Saccharomyces cerevisiae BY4741 SeMeCo community; assay: z-score of subpopulation abundance vs DMSO median, subpopulation auxotrophic for LUM; higher = larger share of this subpopulation than in DMSO controls; conditions: 10 µM; 24 h; SM minimal medium; subpopulation (auxotrophy): LUM
How it was run: as §1

Compound | mean cell size [1] | z-score of prototroph abundance [2] | z-score of subpopulation abundance [3] | z-score of subpopulation abundance [4] | z-score of subpopulation abundance [5] | z-score of subpopulation abundance [6] | z-score of subpopulation abundance [7] | z-score of subpopulation abundance [8] | z-score of subpopulation abundance [9] | z-score of subpopulation abundance [10] | z-score of subpopulation abundance [11] | z-score of subpopulation abundance [12] | z-score of subpopulation abundance [13] | z-score of subpopulation abundance [14] | z-score of subpopulation abundance [15] | z-score of subpopulation abundance [16] | z-score of subpopulation abundance [17]
CC(C)C(=O)c1c(C(C)C)nn2ccccc12 [Ibudilast] | 12.6 ± 0.22 | 0.24 | -0.62 | -0.54 | 1.05 | 0.04 | -0.43 | -1.12 | 0.99 | 1.06 | -0.96 | -0.65 | -0.49 | -0.23 | – | – | –
N/C(=N\N=C\c1ccc(Cl)cc1)N/N=C/c1ccc(Cl)cc1 [Robenidine Hydrochoride] | – | -8.77 | 9.06 | -1.06 | -2.96 | -2.55 | 5.64 | 11.4 | -0.45 | – | 6.84 | 0.81 | 10.4 | – | 5.77 | 11.9 | 7.91
C[C@]12CC[C@@H]3c4ccc(O)cc4CC[C@H]3[C@@H]1CC[C@@H]2OC(=O)CCC1CCCC1 [Estradiol Cypionate] | – | -0.3 | -0.43 | -0.23 | 0.71 | 0.17 | -0.12 | – | 0.6 | 0.45 | -0.29 | 0 | 0.33 | 0.52 | – | 1.22 | 0.29
CC(C)C(=O)Oc1ccc(CO)cc1[C@H](CCN(C(C)C)C(C)C)c1ccccc1 [Fesoterodine Fumarate] | 12.3 ± 0.21 | 0.94 | 0 | -0.39 | 0.1 | -0.25 | -0.9 | -0.41 | -0.72 | -0.82 | -0.27 | -0.16 | -1 | -1.13 | -1.08 | – | –
CCN(CC)CC#CCOC(=O)C(O)(c1ccccc1)C1CCCCC1 (configuration not stated) [Oxybutynin] | – | -0.02 | -0.18 | -0.14 | 0.19 | -0.54 | -0.42 | – | 0.37 | -0.47 | – | -0.2 | -0.46 | 1 | -0.43 | 0.54 | –
COc1cc(NS(=O)(=O)c2ccc(N)cc2)nc(OC)n1 [SulfadiMethoxine sodium] | 12.4 ± 0.15 | 0.53 | 0.96 | -0.99 | -0.68 | -0.82 | -0.45 | 0.06 | 0.29 | – | -0.28 | -0.72 | 0 | -0.21 | -0.13 | – | -0.37
CC1(C)S[C@@H]2[C@H](NC(=O)[C@H](C(=O)O)c3ccsc3)C(=O)N2[C@H]1C(=O)O [Ticarcillin sodium] | 12.4 ± 0.22 | -0.89 | 1.32 | 2.72 | -0.93 | 1.74 | 2.06 | 0.42 | – | -0.45 | 2.48 | 1.46 | 1.43 | 1.75 | 0.6 | – | 1.35
CNCc1cc(-c2ccccc2F)n(S(=O)(=O)c2cccnc2)c1 [Vonoprazan Fumarate (TAK-438)] | 12.3 ± 0.26 | 0 | 0.45 | -1.45 | – | -0.72 | -0.98 | -0.52 | -0.16 | -0.09 | -1.38 | -0.64 | -0.4 | -0.37 | -0.55 | – | -0.32
CCS(=O)(=O)CCn1c([N+](=O)[O-])cnc1C [Tinidazole] | 12.26 ± 0.046 | 0.58 | -0.75 | 0.1 | – | 0.29 | 0.29 | -1.1 | -0.4 | – | -0.55 | 0.09 | -1.15 | – | -1.03 | – | -0.2
C[N+](C)(C)CCO.[Cl-] [Choline Chloride] | 12 ± 0.25 | 0.21 | -1.56 | -0.08 | – | 0.54 | -0.75 | -1.2 | -0.41 | 0.32 | -0.62 | -0.27 | -0.83 | -0.62 | -0.8 | – | 0.75
CN(C)CCCC1(c2ccc(F)cc2)OCc2cc(C#N)ccc21 (configuration not stated) [Citalopram HBr] | – | -0.34 | -0.6 | -0.17 | 1.58 | 0.92 | – | -0.81 | 0.64 | 0.83 | – | 0.43 | 0.45 | 1.38 | 0.36 | – | -0.03
CN1CCN(C2=Nc3ccccc3Oc3ccc(Cl)cc32)CC1 [Loxapine Succinate] | 12.4 ± 0.17 | -0.71 | -0.12 | 1.71 | 0.78 | 1.85 | – | 0.14 | 0.53 | 0.97 | 1.02 | 0.59 | 0.21 | – | 0.08 | – | 1.15
Fc1ccc([C@@H]2CCNC[C@H]2COc2ccc3c(c2)OCO3)cc1 [Paroxetine mesylate] | 12.1 ± 0.27 | 0.14 | -0.51 | 0.03 | 0.96 | 0.46 | -0.87 | – | -0.22 | – | – | 0 | 0.34 | -0.05 | – | – | -0.39
CN(C/C=C/C#CC(C)(C)C)Cc1cccc2ccccc12 [Terbinafine HCl] | 12.27 ± 0.088 | -0.62 | 1.09 | -0.84 | 1.03 | 0.54 | -0.74 | – | 0.89 | 1.94 | -0.47 | -0.09 | -0.22 | 1 | -0.56 | – | 0.47
C1N2CN3CN1CN(C2)C3 [Methenamine] | 12.21 ± 0.073 | -0.97 | 0.26 | -0.63 | 0.59 | -0.57 | 0.49 | 1.35 | – | 0.8 | -0.01 | -0.02 | 0.4 | -0.16 | 0.28 | – | 0.29
